Rows were chosen to be rich in hits. Some 2.8% of all compounds tested hit in one or more screens of this group.
PAX8 inh HTS = lowers PAX8-driven luciferase in RMG-I cells; RMG-I TPO-luciferase reporter, SteadyGlo, 24 h; inhibition, % at 12.6 µM; 360,000 tested, 1.2% active; AID 652154;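 active means mean replicate inhibition at least 60% with every replicate also reaching 60%; inconclusive means only one of the two criteria is met; inactive means mean below 60% and not all replicates reaching 60%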;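 further: luciferase light reporting Pax8 driven TPO promoter activity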
HIF-2a inh = HIF-2a inhibition; 786-0 RCC cells HIF-2a reporter, luciferase luminescence, overnight; inhibition, % at 18.8 µM; 360,000 tested, 0.72% active; AID 624352;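 active means inhibition of the luminescence signal of 40% or more relative to plate controls, in a single-dose primary screen at 18.75 µM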
Peg3 prom inh = reduces Peg3 promoter-driven luciferase expression in HeLa. inhibition, % at 20 µM. 360,000 tested, 1.7% active. AID 588405. HeLa PEG-Prom luciferase reporter, luminescence, overnight;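 active means inhibition of at least 50% at 20 µM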
TRPM1 prom inh = reduces MITF-dependent TRPM1 promoter luciferase signal | SK-MEL-5 TRPM1 promoter luciferase, 24 h | inhibition, % at 12.5 µM | 330,000 tested, 0.83% active | AID 488899;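 active means mean inhibition across replicates of 60% or more, whatever share of single replicates reaches that level; inconclusive means some that reach 60%, reason not given; inactive means mean inhibition across replicates below 60%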
EBV LMP1 NFkB = Epstein-Barr LMP1 NF-kappaB reporter inhibition; LMP1-induced NF-kappaB luciferase reporter cells, luminescence; inhibition, % at 12.5 µM; 350,000 tested, 0.69% active; AID 504558; in the data active means inhibition above about 41%; inconclusive means no clear call, values can overlap the other calls
Shn3 3UTR inh = inhibitors of Schnurri-3 3'UTR reporter in osteoblasts; Clone20 osteoblast Shn3 3'UTR firefly luciferase, 24 h; inhibition, % at 12.5 µM; 360,000 tested, 0.52% active; AID 588674;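 active means mean inhibition of at least 75% with every replicate also reaching 75%; inconclusive means mean inhibition at least 75% but some replicate below; inactive means mean inhibition below 75%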
Mdm2 MdmX conf = Mdm2/MdmX (human) interaction inhibition, confirmed | shares compounds with HIF-2a inh | SaOS-2 split-luciferase Mdm2/MdmX complementation, luminescence | inhibition, % at 8 µM | 740 tested, 99% active | AID 504601;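 active means mean inhibition of the luminescence signal across two replicates at or above 26 percent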
Target sequence (O15151 whole entry, looked up): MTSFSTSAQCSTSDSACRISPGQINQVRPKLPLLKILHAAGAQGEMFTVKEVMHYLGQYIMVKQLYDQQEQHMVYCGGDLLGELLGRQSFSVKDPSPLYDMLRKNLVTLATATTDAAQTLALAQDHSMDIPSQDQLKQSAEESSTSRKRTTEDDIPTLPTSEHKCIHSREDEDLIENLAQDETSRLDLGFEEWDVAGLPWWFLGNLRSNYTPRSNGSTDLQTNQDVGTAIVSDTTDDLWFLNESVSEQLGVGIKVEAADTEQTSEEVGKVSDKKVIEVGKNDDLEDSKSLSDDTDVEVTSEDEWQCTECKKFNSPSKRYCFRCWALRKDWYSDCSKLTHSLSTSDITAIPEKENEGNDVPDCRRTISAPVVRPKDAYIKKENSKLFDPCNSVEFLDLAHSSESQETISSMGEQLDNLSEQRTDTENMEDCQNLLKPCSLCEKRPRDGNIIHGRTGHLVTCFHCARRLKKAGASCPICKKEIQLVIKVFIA
Target sequence (Q00987 whole entry, looked up): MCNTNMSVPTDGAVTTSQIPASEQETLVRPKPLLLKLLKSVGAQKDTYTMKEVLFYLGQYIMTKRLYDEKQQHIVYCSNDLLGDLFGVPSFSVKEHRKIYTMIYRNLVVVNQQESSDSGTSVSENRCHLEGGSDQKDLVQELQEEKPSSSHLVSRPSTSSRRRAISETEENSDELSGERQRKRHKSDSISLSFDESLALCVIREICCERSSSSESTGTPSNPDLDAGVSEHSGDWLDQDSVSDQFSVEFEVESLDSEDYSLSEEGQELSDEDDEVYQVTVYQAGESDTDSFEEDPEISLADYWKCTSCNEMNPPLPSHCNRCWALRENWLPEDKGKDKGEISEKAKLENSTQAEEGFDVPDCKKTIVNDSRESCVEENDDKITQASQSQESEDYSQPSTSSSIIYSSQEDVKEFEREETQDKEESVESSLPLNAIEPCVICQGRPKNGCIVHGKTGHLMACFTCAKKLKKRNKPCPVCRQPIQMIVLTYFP
HIF-2a inh conf = confirmation of HIF-2a inhibitors. 786-0 RCC cells, HIF-2a luciferase reporter luminescence, overnight. inhibition, % at 18.8 µM. AID 651580. 1,800 tested, 56% active. shares compounds with HIF-2a inh;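 active means mean inhibition across four replicates of at least 40 percent at the single tested concentration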
HIF-1a cs = counter-screen for HIF-2a inhibitors: HIF-1a inhibition in MiaPaCa-2 cells | shares compounds with HIF-2a inh | MiaPaCa-2 HIF-1a luciferase reporter, desferoxamine, overnight | inhibition, % at 18.8 µM | 1,800 tested, 72% active;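 active means mean inhibition of the reporter signal across four replicates at the single tested dose of 50% or more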
Hits are given with their value; i = inactive; ? = inconclusive; nt = no result shown.

SMILES	PAX8 inh HTS	HIF-2a inh	Peg3 prom inh	TRPM1 prom inh	EBV LMP1 NFkB	Shn3 3UTR inh	HIF-2a inh conf	HIF-1a cs	others
O=C(c1ccccc1)N1C[C@H]2[C@@H](c3ccccc31)[C@@H](CO)N2Cc1cocn1	i	nt	nt	nt	nt	nt	nt	nt
C[C@@H]1CN([C@@H](C)CO)C(=O)c2cc(NC(=O)CCC(F)(F)F)ccc2O[C@@H](C)CCCCO[C@H]1CN(C)C	i	nt	nt	nt	nt	nt	nt	nt
O=C(CCN1C(=O)/C(=C/c2ccccc2F)SC1=S)NCCc1ccc(O)cc1	i	i	i	i	i	i	nt	nt
Cn1nc([N+](=O)[O-])nc1Sc1nnc(-c2ccccc2)o1	nt	i	i	i	i	i	nt	nt	Mdm2 MdmX conf=75
COc1ccc(C(=O)O/N=C(\N)Cc2ccc(Cl)cc2)cc1OC	nt	62	113	i	i	i	i	i
Cc1cc2c(cc1C)CSC(c1c(O)ccc3ccccc13)SC2	i	79	62	i	i	i	i	99
O=C(O)c1ccc(N=NNc2cccc([N+](=O)[O-])c2)cc1	i	i	i	i	i	i	nt	nt
CC1Cc2ccccc2N1S(=O)(=O)c1cccc(C(=O)NCCCO)c1 (stereo not given)	nt	i	i	i	i	i	nt	nt
Cc1ccc(S(=O)(=O)N[C@H]2CC[C@@H](CCn3cc(C4CC4)nn3)O[C@@H]2CO)cc1	i	nt	nt	nt	nt	nt	nt	nt
C=C1C(=O)[C@@]23[C@H](O)C[C@@H]4C(C)(C)CC[C@H](O)[C@@]4(C)[C@@H]2CC[C@@H]1[C@H]3O	112	91	102	93	94	98	94	107
C=C[C@@H](CO)NS(=O)(=O)c1ccc(Br)cc1	i	nt	nt	nt	nt	nt	nt	nt
CC(C)CC#Cc1ccc([C@H]2[C@@H](CO)N3C(=O)CN(C(=O)c4ccc5c(c4)OCO5)C[C@H]23)cc1	i	nt	nt	nt	nt	nt	nt	nt
CCCn1c(=O)c2c(nc3n2CCCN3CCc2ccccc2)n(C)c1=O	i	i	i	i	i	i	nt	nt
COc1cccc(CNC(=O)C[C@H]2CC[C@@H]3[C@H](COc4ccc(NS(=O)(=O)c5ccccc5F)cc4C(=O)N3C)O2)c1	i	nt	nt	nt	nt	nt	nt	nt
Cc1ccc(/C=C2\SC(=S)N(CC(=O)Nc3cccnc3)C2=O)cc1	i	i	i	i	i	i	nt	nt
CC(=O)[C@@]1(O)C(C)CC2C3C=C(C)C4=Cc5c(cnn5-c5ccccc5)C[C@]4(C)C3C(O)C[C@@]21C (stereo not given in full)	i	67	64	i	i	i	i	95
COC(=O)COc1ccc(-c2nccc(-c3ccc(Br)cc3)n2)cc1	i	41	i	i	i	i	43	i
O=C(C#Cc1ccccc1)c1ccc([N+](=O)[O-])cc1	i	40	108	69	i	95	i	89	Mdm2 MdmX conf=103
CSC(SC)=C(C#N)C(=O)c1ccccc1	i	90	99	65	i	i	89	i
CCN(CC)C(=O)C1CCCN(c2ncnc3c2cnn3-c2cccc(C)c2)C1 (stereo not given)	nt	i	i	i	i	i	nt	nt
CCC(=O)N1C[C@H](C)[C@@H](OC)CN(C)C(=O)c2ccc(NC(=O)COC)cc2OC[C@H]1C	i	nt	nt	nt	nt	nt	nt	nt
COc1ccc(C(=O)Nn2c(SCC(=O)N3CCC(C)CC3)nc3ccccc3c2=O)cc1	i	51	68	i	70	i	67	78
COc1cccc(N2[C@@H](CC(C)=O)c3ccc(/C=C/C(C)=O)cc3S2(=O)=O)c1	i	45	100	i	i	i	i	i
COCCNC(=O)C[C@H]1CC[C@H]2[C@@H](COc3ccc(NC(=O)COC)cc3C(=O)N2C)O1	i	nt	nt	nt	nt	nt	nt	nt
CO[C@H]1CN(C)C(=O)c2ccc(NC(=O)c3cccc(F)c3)cc2OC[C@@H](C)N(CC2CC2)C[C@@H]1C	i	nt	nt	nt	nt	nt	nt	nt
SMILES	PAX8 inh HTS	HIF-2a inh	Peg3 prom inh	TRPM1 prom inh	EBV LMP1 NFkB	Shn3 3UTR inh	HIF-2a inh conf	HIF-1a cs	others
N#Cc1cccc2c1-c1ccccc1/C2=N/NC(N)=S	nt	48	i	i	i	i	i	i
COCCNC(=O)c1c(N)n(/N=C/c2ccc(F)cc2)c2nc3ccccc3nc12	i	i	i	nt	nt	i	nt	nt
COc1ccc(Oc2ccc(/C=C/C(=O)c3ccc(O)cc3)cc2[N+](=O)[O-])cc1	i	91	108	81	i	i	i	104
COc1cc(C=NNC(=O)c2ccc(NS(=O)(=O)c3cccs3)cc2)cc(Br)c1O	i	i	i	i	i	i	nt	nt
COc1ccc(S(=O)(=O)N[C@@H]2CC[C@@H](CCNC(=O)c3ccccc3F)O[C@H]2CO)cc1	i	nt	nt	nt	nt	nt	nt	nt
COc1ccc(/C=C2/SC(=S)N(CCCC(=O)Nc3ccc(O)cc3)C2=O)cc1	i	i	i	i	i	i	nt	nt	Mdm2 MdmX conf=102
O=C(NC(=S)Nc1ccccc1N1CCCC1)c1ccco1	i	76	i	i	i	nt	i	i
CSc1nnc2c3cc(F)ccc3n(Cc3ccccc3)c2n1	i	i	i	i	i	i	nt	nt
Cc1ccc(C)c(NC(=S)NC(NC(=O)N(C)C)C(Cl)(Cl)Cl)c1 (stereo not given)	nt	i	i	i	i	i	nt	nt
COc1c(Cl)cc(Cl)cc1/C=C/C(=O)c1ccc(NC(=O)c2cccs2)cc1	81	87	100	68	i	i	i	107	Mdm2 MdmX conf=99
Cc1cc(C)n(CCC(=O)N/N=C/c2c(O)ccc3ccccc23)n1	i	i	65	?	56	97	nt	nt	Mdm2 MdmX conf=88
Oc1ccc2ccccc2c1/C=N/Nc1nnc(-c2ncc[nH]2)c2ccccc12	nt	i	i	i	59	92	nt	nt	Mdm2 MdmX conf=92
CCCN(C(=O)c1cccc(S(=O)(=O)N2CCCc3ccccc32)c1)C1CCS(=O)(=O)C1 (stereo not given)	i	i	i	i	i	i	nt	nt
CC1(C)C(=O)Nc2ccccc2N1C(=O)Cn1ncc(Cl)c(Cl)c1=O	i	i	i	i	i	i	nt	nt	Mdm2 MdmX conf=58
CCN1C(=O)[C@@H]2Cc3c([nH]c4ccccc34)C(c3cc(OC)c(OC)c(OC)c3)N2C1=S (stereo not given in full)	i	i	i	i	i	i	nt	nt
O=C(C[C@H]1C[C@@H]2c3cc(NC(=O)Nc4ccccc4)ccc3O[C@@H]2[C@@H](CO)O1)NCc1ccccn1	i	nt	nt	nt	nt	nt	nt	nt
Cc1ccccc1N=Cc1c(O)n(-c2nccs2)c(=O)c2ccccc12	i	i	i	i	i	i	nt	nt
CCCC(NC(=O)CCc1c(C)c2cc3c4c(oc3c(C)c2oc1=O)CCCC4)C(=O)O (stereo not given)	i	52	i	i	i	i	67	50
Cc1cc(C[n+]2cc(Cl)ccc2N)c2ncccc2c1	i	i	i	i	i	i	nt	nt
COc1ccc(NC(=O)N(C)C[C@H]2OCCCC[C@H](C)Oc3ccc(NC(=O)Nc4ccc(C(F)(F)F)cc4)cc3C(=O)N([C@H](C)CO)C[C@@H]2C)cc1	i	nt	nt	nt	nt	nt	nt	nt
C[C@@H]1CN([C@H](C)CO)C(=O)c2cc(NS(=O)(=O)c3ccc(F)cc3)ccc2O[C@@H](C)CCCCO[C@H]1CN(C)C(=O)Nc1ccccc1	i	nt	nt	nt	nt	nt	nt	nt
